Data reported in the supplement of paper PMC4466140.

target: AgAbp1; assay: SPOT peptide array binding signal intensity (averaged, normalized) (arbitrary units (background-subtracted, floor 0; scale differs between SH3 domains)); higher = stronger binding of the SH3 domain to the peptide
In short: (§1)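 Spot intensities were captured after detection with anti-GST antibody, an HRP-linked anti-mouse secondary and luminol, and quantified with Genespotter. The probes were GST-fused SH3 domains from four yeast species, produced in E. coli BL21(DE3), purified on glutathione Sepharose and incubated at 10 μg/ml overnight at 4°C on cellulose-bound synthetic 15-mer peptides with cysteines replaced by serines. Binding signal is the normalized, background-subtracted spot intensity averaged over replicates, and its arbitrary units differ between domains.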

Row | Binder | SPOT peptide array binding signal intensity
1 | SNRRPVPRRPSQPLN | 587

target: AgBbc1; assay: as above
In short: as §1

Row | Binder | SPOT peptide array binding signal intensity
2 | SNRRPVPRRPSQPLN | 790

target: AgBem1-D1; assay: as above
In short: as §1

Row | Binder | SPOT peptide array binding signal intensity
3 | SNRRPVPRRPSQPLN | 12

target: AgBzz1-D1; assay: as above
In short: as §1

Row | Binder | SPOT peptide array binding signal intensity
4 | SNRRPVPRRPSQPLN | 157

target: AgBzz1-D2; assay: as above
In short: as §1

Row | Binder | SPOT peptide array binding signal intensity
5 | SNRRPVPRRPSQPLN | 61.8

target: AgCyk3; assay: as above
In short: as §1

Row | Binder | SPOT peptide array binding signal intensity
6 | SNRRPVPRRPSQPLN | 7.5

target: AgFus1; assay: as above
In short: as §1

Row | Binder | SPOT peptide array binding signal intensity
7 | SNRRPVPRRPSQPLN | 27

target: AgHof1; assay: as above
In short: as §1

Row | Binder | SPOT peptide array binding signal intensity
8 | SNRRPVPRRPSQPLN | 9

target: AgHse1; assay: as above
In short: as §1

Row | Binder | SPOT peptide array binding signal intensity
9 | SNRRPVPRRPSQPLN | 18.2

target: AgLsb1; assay: as above
In short: as §1

Row | Binder | SPOT peptide array binding signal intensity
10 | SNRRPVPRRPSQPLN | 23.5

target: AgLsb4; assay: as above
In short: as §1

Row | Binder | SPOT peptide array binding signal intensity
11 | SNRRPVPRRPSQPLN | 3680

target: AgMyo5; assay: as above
In short: as §1

Row | Binder | SPOT peptide array binding signal intensity
12 | SNRRPVPRRPSQPLN | 0.25

target: AgNbp2; assay: as above
In short: as §1

Row | Binder | SPOT peptide array binding signal intensity
13 | SNRRPVPRRPSQPLN | 1230

target: AgRvs167; assay: as above
In short: as §1

Row | Binder | SPOT peptide array binding signal intensity
14 | SNRRPVPRRPSQPLN | 64.1

target: AgSho1; assay: as above
In short: as §1

Row | Binder | SPOT peptide array binding signal intensity
15 | SNRRPVPRRPSQPLN | 5.75

target: AgSla1-D1-D2; assay: as above
In short: as §1

Row | Binder | SPOT peptide array binding signal intensity
16 | SNRRPVPRRPSQPLN | ≤ 0

target: AgSla1-D3; assay: as above
In short: as §1

Row | Binder | SPOT peptide array binding signal intensity
17 | SNRRPVPRRPSQPLN | 3

target: CaAbp1-D1; assay: as above
In short: as §1

Row | Binder | SPOT peptide array binding signal intensity
18 | SNRRPVPRRPSQPLN | 328

target: CaAbp1-D2; assay: as above
In short: as §1

Row | Binder | SPOT peptide array binding signal intensity
19 | SNRRPVPRRPSQPLN | 574

target: CaBbc1; assay: as above
In short: as §1

Row | Binder | SPOT peptide array binding signal intensity
20 | SNRRPVPRRPSQPLN | 1250

target: CaBem1-D1; assay: as above
In short: as §1

Row | Binder | SPOT peptide array binding signal intensity
21 | SNRRPVPRRPSQPLN | 135

target: CaBzz1-D1; assay: as above
In short: as §1

Row | Binder | SPOT peptide array binding signal intensity
22 | SNRRPVPRRPSQPLN | 380

target: CaBzz1-D2; assay: as above
In short: as §1

Row | Binder | SPOT peptide array binding signal intensity
23 | SNRRPVPRRPSQPLN | 153

target: CaCyk3; assay: as above
In short: as §1

Row | Binder | SPOT peptide array binding signal intensity
24 | SNRRPVPRRPSQPLN | 464

target: CaFus1; assay: as above
In short: as §1

Row | Binder | SPOT peptide array binding signal intensity
25 | SNRRPVPRRPSQPLN | 111

target: CaHof1; assay: as above
In short: as §1

Row | Binder | SPOT peptide array binding signal intensity
26 | SNRRPVPRRPSQPLN | ≤ 0

target: CaHse1; assay: as above
In short: as §1

Row | Binder | SPOT peptide array binding signal intensity
27 | SNRRPVPRRPSQPLN | 20.5

target: CaLsb1; assay: as above
In short: as §1

Row | Binder | SPOT peptide array binding signal intensity
28 | SNRRPVPRRPSQPLN | 2

target: CaLsb4; assay: as above
In short: as §1

Row | Binder | SPOT peptide array binding signal intensity
29 | SNRRPVPRRPSQPLN | 4120

target: CaMyo5; assay: as above
In short: as §1

Row | Binder | SPOT peptide array binding signal intensity
30 | SNRRPVPRRPSQPLN | 2.75

target: CaNbp2; assay: as above
In short: as §1

Row | Binder | SPOT peptide array binding signal intensity
31 | SNRRPVPRRPSQPLN | 1960

target: CaRvs167; assay: as above
In short: as §1

Row | Binder | SPOT peptide array binding signal intensity
32 | SNRRPVPRRPSQPLN | 303

target: CaRvs167-3; assay: as above
In short: as §1

Row | Binder | SPOT peptide array binding signal intensity
33 | SNRRPVPRRPSQPLN | 3.5

target: CaSho1; assay: as above
In short: as §1

Row | Binder | SPOT peptide array binding signal intensity
34 | SNRRPVPRRPSQPLN | ≤ 0

target: CaSla1-D1-D2; assay: as above
In short: as §1

Row | Binder | SPOT peptide array binding signal intensity
35 | SNRRPVPRRPSQPLN | 1570

target: CaSla1-D3; assay: as above
In short: as §1

Row | Binder | SPOT peptide array binding signal intensity
36 | SNRRPVPRRPSQPLN | 14.2

target: ScAbp1; assay: as above
In short: as §1

Row | Binder | SPOT peptide array binding signal intensity
37 | SNRRPVPRRPSQPLN | 306

target: ScBbc1; assay: as above
In short: as §1

Row | Binder | SPOT peptide array binding signal intensity
38 | SNRRPVPRRPSQPLN | 478

target: ScBem1-D1; assay: as above
In short: as §1

Row | Binder | SPOT peptide array binding signal intensity
39 | SNRRPVPRRPSQPLN | 22

target: ScBzz1-D1; assay: as above
In short: as §1

Row | Binder | SPOT peptide array binding signal intensity
40 | SNRRPVPRRPSQPLN | 11.5

target: ScBzz1-D2; assay: as above
In short: as §1

Row | Binder | SPOT peptide array binding signal intensity
41 | SNRRPVPRRPSQPLN | 36.5

target: ScCyk3; assay: as above
In short: as §1

Row | Binder | SPOT peptide array binding signal intensity
42 | SNRRPVPRRPSQPLN | 17

target: ScFus1; assay: as above
In short: as §1

Row | Binder | SPOT peptide array binding signal intensity
43 | SNRRPVPRRPSQPLN | 56.8

target: ScHof1; assay: as above
In short: as §1

Row | Binder | SPOT peptide array binding signal intensity
44 | SNRRPVPRRPSQPLN | ≤ 0

target: ScHse1; assay: as above
In short: as §1

Row | Binder | SPOT peptide array binding signal intensity
45 | SNRRPVPRRPSQPLN | 639

target: ScLsb1; assay: as above
In short: as §1

Row | Binder | SPOT peptide array binding signal intensity
46 | SNRRPVPRRPSQPLN | 425

target: ScLsb2; assay: as above
In short: as §1

Row | Binder | SPOT peptide array binding signal intensity
47 | SNRRPVPRRPSQPLN | 8.5

target: ScLsb3; assay: as above
In short: as §1

Row | Binder | SPOT peptide array binding signal intensity
48 | SNRRPVPRRPSQPLN | 6520

target: ScLsb4; assay: as above
In short: as §1

Row | Binder | SPOT peptide array binding signal intensity
49 | SNRRPVPRRPSQPLN | 1140

target: ScMyo3; assay: as above
In short: as §1

Row | Binder | SPOT peptide array binding signal intensity
50 | SNRRPVPRRPSQPLN | 4.75

target: ScMyo5; assay: as above
In short: as §1

Row | Binder | SPOT peptide array binding signal intensity
51 | SNRRPVPRRPSQPLN | 2.75

target: ScNbp2; assay: as above
In short: as §1

Row | Binder | SPOT peptide array binding signal intensity
52 | SNRRPVPRRPSQPLN | 2500

target: ScPex13; assay: as above
In short: as §1

Row | Binder | SPOT peptide array binding signal intensity
53 | SNRRPVPRRPSQPLN | 377

target: ScRvs167; assay: as above
In short: as §1

Row | Binder | SPOT peptide array binding signal intensity
54 | SNRRPVPRRPSQPLN | 2630

target: ScSho1; assay: as above
In short: as §1

Row | Binder | SPOT peptide array binding signal intensity
55 | SNRRPVPRRPSQPLN | 83

target: ScSla1-D1-D2; assay: as above
In short: as §1

Row | Binder | SPOT peptide array binding signal intensity
56 | SNRRPVPRRPSQPLN | 2640

target: ScSla1-D3; assay: as above
In short: as §1

Row | Binder | SPOT peptide array binding signal intensity
57 | SNRRPVPRRPSQPLN | 66.1

target: SpAbp1-D1; assay: as above
In short: as §1

Row | Binder | SPOT peptide array binding signal intensity
58 | SNRRPVPRRPSQPLN | 352

target: SpBbc1; assay: as above
In short: as §1

Row | Binder | SPOT peptide array binding signal intensity
59 | SNRRPVPRRPSQPLN | 472

target: SpBzz1-D1; assay: as above
In short: as §1

Row | Binder | SPOT peptide array binding signal intensity
60 | SNRRPVPRRPSQPLN | 500

target: SpBzz1-D2; assay: as above
In short: as §1

Row | Binder | SPOT peptide array binding signal intensity
61 | SNRRPVPRRPSQPLN | 0.75

target: SpCyk3; assay: as above
In short: as §1

Row | Binder | SPOT peptide array binding signal intensity
62 | SNRRPVPRRPSQPLN | 6

target: SpHof1; assay: as above
In short: as §1

Row | Binder | SPOT peptide array binding signal intensity
63 | SNRRPVPRRPSQPLN | 245

target: SpHof1-2; assay: as above
In short: as §1

Row | Binder | SPOT peptide array binding signal intensity
64 | SNRRPVPRRPSQPLN | 204

target: SpHof1-3; assay: as above
In short: as §1

Row | Binder | SPOT peptide array binding signal intensity
65 | SNRRPVPRRPSQPLN | 302

target: SpHse1; assay: as above
In short: as §1

Row | Binder | SPOT peptide array binding signal intensity
66 | SNRRPVPRRPSQPLN | 91.5

target: SpLsb1; assay: as above
In short: as §1

Row | Binder | SPOT peptide array binding signal intensity
67 | SNRRPVPRRPSQPLN | 96

target: SpLsb4; assay: as above
In short: as §1

Row | Binder | SPOT peptide array binding signal intensity
68 | SNRRPVPRRPSQPLN | 2870

target: SpMyo1; assay: as above
In short: as §1

Row | Binder | SPOT peptide array binding signal intensity
69 | SNRRPVPRRPSQPLN | 73.1

target: SpNbp2; assay: as above
In short: as §1

Row | Binder | SPOT peptide array binding signal intensity
70 | SNRRPVPRRPSQPLN | 21.5

target: SpPex13; assay: as above
In short: as §1

Row | Binder | SPOT peptide array binding signal intensity
71 | SNRRPVPRRPSQPLN | 4

target: SpRvs167; assay: as above
In short: as §1

Row | Binder | SPOT peptide array binding signal intensity
72 | SNRRPVPRRPSQPLN | 1830

target: SpSla1-D1-D2; assay: as above
In short: as §1

Row | Binder | SPOT peptide array binding signal intensity
73 | SNRRPVPRRPSQPLN | 21

target: SpSla1-D3; assay: as above
In short: as §1

Row | Binder | SPOT peptide array binding signal intensity
74 | SNRRPVPRRPSQPLN | 0.5
